Assay outcomes: PubChem, several laboratories
HSF1 inhib: HSF1 inhibition. 0.77% of 300,000 active. activity change, negative = inhibition, % at 7.5 µM (by protocol). AID 2098. NIH3T3-HGL HSE-luciferase, MG132-induced, luminescence 8 h; hits give low values;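 active = more than half of replicate wells show activity change below -50%, luminescence cut by over half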;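 also: luciferase reports HSF-1 transcriptional activity via heat shock element; 0% = median of DMSO wells and -100% = zero luminescence signal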
TWEAK Fn14 block: TWEAK-Fn14 signaling inhibition; inhibition, % at 10 µM; 2% of 360,000 active; TWEAK-stimulated Fn14 reporter cells, luciferase luminescence, 8 h; in the data active = inhibition above about 50%
TROY signal inh: TROY signaling inhibition; Q293 LMP1-TROYcd NF-kB luciferase reporter, 4 h; inhibition, % at 10 µM; 0.98% of 360,000 active; AID 1347056;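 active = compounds whose plate-normalised and pattern-corrected inhibition of the luciferase reporter signal at the single screening dose is 50% or more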
HSF1 activator: increases HSF-1 driven luciferase reporter signal; activation, % at 9 µM; 1.7% of 300,000 active; NIH3T3-HGL HSF-1 luciferase reporter, MG132, 8 h; 100% = twice DMSO control signal;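 active = mean replicate activation of at least 50% with a set share of replicates each reaching 50%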;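 also: 0% = median of the neutral control wells and 100% = twice that signal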
LMP1 NFkB inh: reduces LMP1-driven NF-kappaB luciferase signal; LMP1-induced NF-kappaB luciferase reporter cells, luminescence; inhibition, % at 12.5 µM; 0.69% of 350,000 active; in the data active = inhibition above about 41%;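 also: 0% = neutral control wells and 100% = reference inhibitor control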
HSP90 refold inh: blocks HSP90-mediated luciferase refolding in reticulocyte lysate | Rabbit reticulocyte lysate, luciferase refolding luminescence, 3 h | inhibition, % at 5.6 µM | 0.91% of 290,000 active | AID 1789;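 active = inhibition above the screen-wide mean plus 3 SD, computed separately per campaign, cut at about 16% in these data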;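 also: 0% = DMSO wells and 100% = 60 µM geldanamycin wells; inhibitors lower the luminescence because luciferase stays unfolded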
Numbers without * were called inactive; nt = not tested or not shown; ! = a repeat was not active. This is a sample that favours compounds with a hit; in the whole collection about 4.7% have one here.

SMILES	HSF1 inhib	TWEAK Fn14 block	TROY signal inh	HSF1 activator	LMP1 NFkB inh	HSP90 refold inh
OC[C@@H]1CN(Cc2ccc(F)cc2)C[C@H](n2cnc3c(Nc4ccccc4)ncnc32)O1	nt	11	-2	nt	nt	nt
CC(=O)OCC(=O)Nc1ccc(Cl)cc1Cl	-2	54*	nt	20	35	3
Cc1ccccc1S(=O)(=O)Nc1nc2ccccc2nc1N1CCc2ccccc2C1	42	21	-1	71*	-6	-3
Cc1nn(CC(=O)NC2CCCCC2)c(C)c1[N+](=O)[O-]	nt	-2	-3	nt	1	nt
COc1cccc(Cn2c3ccc(NC(=O)CCc4ccc(F)cc4)cc3c(=O)n2C)c1	nt	5	25	nt	nt	nt
COc1cc(CNC(=O)c2cc(-c3cc(Cl)ccc3OC)n[nH]2)cc(OC)c1	nt	8	7	nt	nt	nt
C=C1C(C(=O)N2CCOCC2)C1C(=O)N1CCOCC1 (stereo not given)	-6	78*	57*	5	-5	1
O=c1c2[nH]c3cccc(Cl)c3c2ncn1CCN1CCCCC1	-12	-5	-6	-27	-2	0
O=C(C1=C[C@@H](C2CC2)C[C@@H](OCc2ccc(CO)cc2)O1)N1CCN(Cc2ccccc2)CC1	87	-7	-6	104*	-1	2
Cc1ccc(S(=O)(=O)N2CCOCC2)cc1C(=O)NCCCN1CCCC1=O	nt	24	-1	nt	-15	nt
C=CCOCCN(CCOCC=C)C1=NS(=O)(=O)c2ccccc21	-92*	12	-2	-94	-3	-3
O=C(Nc1ccccc1)N1CCNCC1	-5	8	90*	-1	-2	1
CC(=O)NC1CC2CCCC(C1)N2S(=O)(=O)c1cccc(F)c1 (stereo not given)	1	104*	0	10	2	2
Cc1onc(-c2c(F)cccc2Cl)c1C(=O)OCC(=O)NCc1ccco1	15	6	54*	15	-39	15
COc1ccc(C(=O)N2CCC(C)(C(=O)NS(=O)(=O)C3CC3)C2)cc1 (stereo not given)	nt	2	3	nt	nt	nt
Cc1c(-c2nc(N)nc(Nc3ccccc3)n2)oc2ccccc12	38	24	-68	76*	-77	-2
COC(=O)c1sccc1NC(=O)Nc1ccc(Cl)c(Cl)c1	47	-44	-85	66*	-7	-7
CCN1C(=O)c2cccc3c(S(=O)(=O)N(C(=O)c4cccnc4)c4ccc(OC)cc4)ccc1c23	1	62*	33	46	0	-3
Cc1cc(Nc2ccccc2)c2c([N+](=O)[O-])cc(C)c(C)c2n1	3	-2	-17	15	42*	1
CCOc1ccc2nc(N/C(N)=N/C(=S)Nc3ccc(OC)cc3)nc(C)c2c1	1	-11	-9	-4	-1	0
Cc1ccc(NC2=CC(=O)C(=O)c3ccccc32)cc1	68	16	-18	80*	-17	14
CCCNC(=O)COC(=O)c1ccccc1OCC(=O)Nc1ccc(Br)cc1	5	-19	4	-2	-4	-3
COc1ccccc1-c1csc(C(C)(O)c2ccccc2)n1 (stereo not given)	nt	9	3	nt	nt	nt
CC(=O)c1cccc(NC(=O)C2Cc3c(-c4ccco4)ccnc3O2)c1 (stereo not given)	nt	10	11	nt	nt	nt
CN=C1S/C(=C\c2ccc(O)c(OC)c2)C(=O)N1C	16	-50	-40	32	nt	nt
SMILES	HSF1 inhib	TWEAK Fn14 block	TROY signal inh	HSF1 activator	LMP1 NFkB inh	HSP90 refold inh
COc1cccc(CSc2nc3ccccc3[nH]2)c1	63	-41	-53	112*	-26	8
CNC(=O)c1nnsc1S(=O)c1ccc(Cl)cc1 (stereo not given)	63	63*	60*	73*	8	2
O=C(NCc1cccnc1)c1cc2ccccc2oc1=O	-4	7	-8	23	6	1
CCCCSC1=C(C#N)C(c2ccccc2C)CC(=O)N1 (stereo not given)	-59*	6	2	-67	-21	-5
O=C(N/C(=C/c1cccs1)C(=O)N1CCCCCC1)c1ccccc1	0	1	-3	-8	-8	0
COc1ccccc1C(=O)Nc1nnc([C@H]2C[C@H](O)[C@@H](CO)O2)s1	nt	0	-8	nt	nt	nt
C[C@H](CO)N1C[C@H](C)[C@H](CN(C)Cc2ccncc2)Oc2ncc(Br)cc2C1=O	nt	-1	8	nt	-2	nt
CCN(CC)CCN1C(=O)c2oc3ccccc3c(=O)c2C1c1ccc(C)cc1 (stereo not given)	2	27	nt	13	-3	-1
FC(F)(F)c1ccccc1Cc1c(-c2cccc(Cl)c2)nc2ccc(Cl)cn12	nt	10	7	nt	nt	nt
